Results published in PubChem BioAssay AID1851 (National Center for Advancing Translational Sciences (NCATS), 2009).
Where “and” joins values, the source holds several entries; their conditions need not be identical. Equal values may be shown once. Hit rate of the full screen: of about 16,000 compounds, about 5,700 (36%) were called active. Inconclusive results (about 24%) are left out. The list shows a part of the results. A number with no mark means an inactive call. Calls come from the whole dose curve; as a rule, active = well fitted curve in the direction sought with a large enough effect; inconclusive = small, poorly fitted or top-dose-only effect, or effect the other way; inactive = no such curve, though single readings can be large or run the other way.

target: Cytochrome P450 1A2 (Homo sapiens) (UniProt P05177); test: Cytochrome panel assay with activity outcomes; conditions: recombinant CYP, pro-luciferin dealkylation, luminescence, p450-cyp1a2; series mostly up to 57.1 µM
Sequence (P05177 whole entry, looked up): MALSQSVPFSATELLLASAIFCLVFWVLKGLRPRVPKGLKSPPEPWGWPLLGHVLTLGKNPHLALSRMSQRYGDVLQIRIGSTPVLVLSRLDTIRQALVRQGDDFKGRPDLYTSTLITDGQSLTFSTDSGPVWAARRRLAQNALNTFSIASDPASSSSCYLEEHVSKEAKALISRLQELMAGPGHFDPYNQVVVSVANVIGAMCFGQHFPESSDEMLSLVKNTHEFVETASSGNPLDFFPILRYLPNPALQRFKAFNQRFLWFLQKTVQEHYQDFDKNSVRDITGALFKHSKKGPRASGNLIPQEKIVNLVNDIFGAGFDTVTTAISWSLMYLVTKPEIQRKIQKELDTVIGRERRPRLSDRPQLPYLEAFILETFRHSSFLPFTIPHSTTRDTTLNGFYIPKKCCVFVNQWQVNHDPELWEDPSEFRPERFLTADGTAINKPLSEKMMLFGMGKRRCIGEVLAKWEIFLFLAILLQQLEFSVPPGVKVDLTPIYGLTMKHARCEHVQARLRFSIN
% is set by controls: 0 for no effect and ±100 for the full control effect.

Compound | AC50 | activity, negative = inhibition
Cc1ccc(NC(=O)CN(C)C(=O)CSc2n[nH]c(N)n2)cc1 | inactive | 
COc1ccccc1CNCCCCCCNCCCCCCCCNCCCCCCNCc1ccccc1OC | inactive | 
O=CN[C@@H](Cc1cnc[nH]1)C(=O)O |  | -8.82% [at 11.4 µM]
Cc1ccc(S(=O)(=O)NC(CC(C)C)C(=O)Oc2ccc3c4c(c(=O)oc3c2)CCC4)cc1 (configuration not stated) | 3.98 µM (active) | 
Cn1c(=S)c2[nH]c(SCCCc3ccccc3)nc2n(C)c1=O | 3.16 µM (active) | 
Cc1cccc(Oc2coc3cc(OC(=O)c4cc5ccccc5oc4=O)ccc3c2=O)c1 | inactive | 
C/C(=N\NC(=O)c1ccc(Cl)cc1)c1ccc(Br)s1 | 1.26 µM (active) | 
CCn1nc(C)c(NC(=O)/C=C/c2cnn(C)c2C)c1C | inactive | 
COc1ccc(CC(=O)N2CCN(c3ccc(C4=NNC(=O)CC4C)cc3)CC2)cc1 (configuration not stated) | inactive | 
Cc1ccc(N2C(=O)CSC2c2cccnc2)cc1F (configuration not stated) | 15.8 µM (active) | 
COC(=O)CCC(=O)NNC(=O)CCCOc1ccc(Cl)cc1Cl | 12.6 µM (active) | 
CCS(=O)(=O)N(C)[C@@H]1c2cc(C#N)ccc2OC(C)(C)[C@H]1O | inactive | 
Cc1noc(C)c1-c1nccc(-n2ccnc2)n1 | 0.2 µM (active) | 
CC(C)=CCc1c(C)nc2ccccc2c1C(=O)O | inactive | 
Cc1ccc(C(=O)NCCCN2CCOCC2)cc1N1CCCC1=O | inactive | 
c1csc(CNc2ccnc(-c3ccc4c(c3)OCO4)n2)c1 | 0.316 µM (active) | 
CCC(=O)OCN1C(=O)C=CC1=O | 3.16 µM (active) | 
CS(=O)(=O)Nc1cccc(-c2ccc3ncnc(NCc4cccnc4)c3c2)c1 | 0.316 µM (active) | 
CC1(C)[C@@H]2CC[C@@](C)(C2)[C@H]1OC(=O)c1ccccc1C(=O)O |  | 2.82% [at 11.4 µM]
COc1ccc([C@@H]2CC(=O)c3c(O)cc(O[C@H]4O[C@@H](CO[C@H]5O[C@@H](C)[C@@H](O)[C@@H](O)[C@@H]5O)[C@@H](O)[C@@H](O)[C@@H]4O)cc3O2)cc1O |  | -0.0093% [at 25.6 µM]
CCC1OC23CCCCC2C(C#N)(C(=N)O3)C1(C#N)C#N (configuration not stated) | inactive | 
CN(C)c1ccc(-c2cc(-n3ccnc3)ncn2)cc1 | 0.158 µM (active) | 
CO[C@]1(NC(=O)C2SC(=C(C(N)=O)C(=O)O)S2)C(=O)N2C(C(=O)O)=C(CSc3nnnn3C)CS[C@H]21 (some centres not stated) | inactive | 
Cn1cccc1C(=O)N1CCC2(CCN(Cc3ccccc3)CC2)CC1 | inactive | 
CCOC(=O)c1cnn(CCOC(=O)C(C)(C)C)c1NC(=O)C(C)(C)C | inactive | 

Compound | AC50 | activity, negative = inhibition
NCCSC[C@H](N)C(=O)O |  | -0.987% [at 11.4 µM]
O=c1c[n+](CCCC[n+]2cc(=O)o[nH]2)[nH]o1 |  | 2.3% [at 11.4 µM]
COCCNc1ccnc(-c2cccc(NS(C)(=O)=O)c2)n1 | 2 µM (active) | 
CC(C)n1c(=O)c2c(O)cc(=O)oc2c2ccccc21 | 5.01 µM (active) | 
COc1ccc(C(=O)N2CCC3(CCCN(Cc4ccccc4)C3)CC2)cc1 | inactive | 
O=C(N/C(=C/c1ccc(Br)cc1)c1nc2ccccc2[nH]1)c1ccco1 | 7.08 µM (active) | 
CC[N+](C)(C)c1cccc(O)c1 |  | -2.3% [at 25.6 µM]
O=[N+]([O-])c1ccc(Cl)c(/C=N/N2CCN(Cc3ccccc3)CC2)c1 | 2.51 µM (active) | 
CCOc1ccc(NC(=O)c2oc3ccccc3c2NC(=O)CC)cc1 | 2 µM (active) | 
CN(C)/C(CN1CCN(C=O)CC1)=C1\N=C(c2ccccc2)OC1=O | 14.1 µM (active) | 
CCN1CCN(c2nc(C)c3c(n2)CCCC3=O)CC1 | 2.24 µM (active) | 
O=C(CCn1nc(-c2ccc(Cl)cc2)c2ccccc2c1=O)NCCN1CCOCC1 | inactive | 
O=C(O)C[C@H](NC(=O)CP(=O)(O)O)C(=O)O.[NH-][C@@H]1CCCC[C@@H]1[NH-].[Pt] |  | -15.5% [at 11.4 µM]
O=C(CCN1C(=O)/C(=C/c2cccc(Br)c2)SC1=S)NNC(=O)c1cccnc1 | inactive | 
Cc1cc(C2C(C#N)=C(N)OC3=C2C(=O)CC(C)(C)C3)c(C)s1 (configuration not stated) | inactive | 
CC(C)n1nnnc1SCC(=O)NCCc1ccccc1 | 12.6 µM (active) | 
O=C(CSc1nc2ccccc2s1)c1sc2sc3ccccc3[n+]2c1O | 5.01 µM (active) | 
Cc1cc(C)n2nc(-c3sccc3-n3cccc3)cc2n1 | 5.01 µM (active) | 
O=C(Oc1ccc(C(=S)N2CCOCC2)cc1Br)c1cc(Cl)ccc1Cl | inactive | 
CN(C)CC[C@@H](c1ccccc1)c1ccccn1 | inactive | 
Cc1nc2cnc(N3CCOCC3)nc2n(Cc2cccs2)c1=O | 2 µM (active) | 
C[C@@](N)(C(=O)O)c1ccc(C(=O)O)cc1 | inactive | 
O=C(COC(=O)c1cccc(S(=O)(=O)N2CCN(c3ccccc3)CC2)c1)NCc1ccco1 | inactive | 
CCOC(=O)c1ccc(S(=O)(=O)N2CCN(C)CC2)cc1 | inactive | 
N#C/C(=C\c1ccc(O)c(O)c1)C(=O)Nc1ccccc1 | 0.501 µM (active) | 

Compound | AC50 | activity, negative = inhibition
COC(=O)C/C=C\[C@@H](C)[C@@H](/C=N\OC[C@@H](C)[C@H](OCc1ccccc1)C(C)C)OC |  | -0.613% [at 11.4 µM]
COc1ccc(CNC(=O)/C=C/c2ccc(OCCCF)cc2)cc1 | inactive | 
CCCS(=O)(=O)N1CCCC(C(=O)NCCCOC(C)C)C1 (configuration not stated) | inactive | 
CSc1ncnc2c1ncn2[C@@H]1O[C@@H](CO)[C@H](O)O[C@@H]1O |  | -5.22% [at 2.29 µM]
COCCn1c(=O)c(-c2cc(F)cc(F)c2)nc2cnc(Oc3ccccc3)nc21 | 5.01 µM (active) | 
O=C(O)/C=C\c1c2ccc(=O)c(O)c-2oc2c(O)c(O)ccc12 |  | -19.8% [at 2.29 µM]
CCN(CC)C(=S)SSC(=S)N(CC)CC | 6.31 µM (active) and 1.58 µM (active) | 
CS(=O)(=O)N1CCC2(CC1)CN(C(c1ccccc1)c1ccccc1)C2 | inactive | 
CCCc1cc2c(cc1NC(=O)c1ccccc1C)OCO2 | 2.24 µM (active) | 
O=C(O)c1ccc(C(=O)c2ccccc2)c(C(=O)O)c1 |  | 3.14% [at 2.29 µM]
COc1ccc(NC(=O)N2CC3(CCN(C(=O)c4cnccn4)CC3)C2)cc1 | inactive | 
O=C1C=C[C@@H](O)[C@H]2[C@@H]3C(=O)N(c4cccc(Oc5ccccc5)c4)C(=O)[C@@H]3CC[C@H]12 |  | -5.61% [at 11.4 µM]
COCC(=O)N1CCC2(CC1)CN(C(c1ccccc1)c1ccccc1)C2 | inactive | 
CN(Cc1ccco1)c1ncnc2ccc(-c3ccccc3Cl)cc12 | 2 µM (active) | 
COc1cc2nc(N(C)CCCNC(=O)[C@@H]3CCCO3)nc(N)c2cc1OC | inactive | 
C[C@@H](N1CCOCC1)[C@@](O)(c1ccccc1)c1ccccn1 |  | -2.48% [at 2.29 µM]
COCC(=O)N1CCC2(CC1)CN(C(=O)Nc1ccc(OC)cc1)C2 | inactive | 
Cc1cc(C(C#N)c2cccc(Cl)c2)n2ncnc2n1 (configuration not stated) | 5.01 µM (active) | 
O=C(CSc1nnc(SCc2cccc3ccccc23)s1)c1ccc2c(c1)OCO2 | 2.24 µM (active) | 
OCC1CCCN(Cc2ccc(-c3ccccc3)cc2)C1 (configuration not stated) | inactive | 
COC(=O)N1CCC2(CC1)CCN(C(c1ccccc1)c1ccccc1)CC2 | inactive | 
Cc1cc(-c2ccc(/C=N/n3cnnc3)o2)c([N+](=O)[O-])cc1C | 0.316 µM (active) | 
Cc1c(Cl)c([N+](=O)[O-])nn1Cc1ccc(C(=O)N/N=C\c2cc(Cl)ccc2O)o1 | 1.58 µM (active) | 
Cn1c(CNS(=O)(=O)c2ccc(F)cc2)n[nH]c1=S | inactive | 
Cc1ccc(NC(=O)N/C=C/c2ccco2)cc1C | 7.08 µM (active) | 

Compound | AC50 | activity, negative = inhibition
COc1cccc(C(=O)Nc2nc3c(s2)CN(C)CC3)c1 | 12.6 µM (active) | 
COc1cc2c(cc1OC)CN(C(=S)Nc1ccccc1)CC2 | 12.6 µM (active) | 
Cc1nc(N=Nc2cc(S(=O)(=O)O)ccc2S(=O)(=O)O)c(COP(=O)(O)O)c(C=O)c1O | inactive | 
CC(C)(C)n1nc(-c2ccc(Cl)cc2)c2c(N)ncnc21 | 1 µM (active) | 
Cc1cccc(CNc2nc(-c3ccoc3)nc3ccccc23)c1 | 1.26 µM (active) | 
Cc1ccccc1-c1cncnc1NCc1ccccc1 | 12.6 µM (active) | 
COc1ccc(COC(=O)N/N=C2/C[C@@H](O)[C@@H](O)[C@@H]3[C@@H]4C(=O)N(C(C)(C)C)C(=O)[C@H]4CC[C@@H]23)cc1 |  | -55.1% [at 11.4 µM]
O=C(Nc1nc2ccccc2n1CCN1CCCCC1)C1CCCCC1 | inactive | 
CC(=O)N1CCC2(CCCN(c3ncccn3)C2)CC1 | inactive | 
Cc1noc(C)c1-c1cncnc1NC1CC1 | inactive | 
Cc1ccccc1OCCCN1CCCC1 | inactive | 
O=C(O)c1cc(=O)c2c(OCC(O)COc3cccc4oc(C(=O)O)cc(=O)c34)cccc2o1 | inactive | 
CN(C)C(=O)CCc1nc(-c2ccc(C(C)(C)C)cc2)no1 | 6.31 µM (active) | 
CN1C(=O)C[C@H](c2ccccc2)C1=O |  | -13.8% [at 25.6 µM]
COc1ccc(S(=O)(=O)Nc2ccc(F)cc2)c(C)c1C | 14.1 µM (active) | 
Cc1cc2ccccc2c(=O)n1CC(=O)NCC(=O)N1CCCC1 | inactive | 
CCn1c(-c2nonc2NC(=O)c2ccccc2)nc2ccccc21 | 0.891 µM (active) | 
OC[C@@H]1O[C@@H](n2cnc3c(NC4CCCCC4)ncnc32)[C@@H](O)[C@H]1O | inactive | 
C[C@@H]1CCC[C@H](C)N1 | inactive | 
NCCCCCC(=O)O | inactive | 
COC(=O)N1CCC[C@@]2(CCN(c3ncccn3)C2)C1 | inactive | 
Cc1ccc2c(c1)N(CCC(=O)NCc1cccnc1)C(=O)CO2 | 3.16 µM (active) | 
